Values joined by “and” are separate entries in the source; they are usually repeats but may differ in a detail not shown here. Identical values can stand only once. Unmarked numbers belong to inactive results. Records with an inconclusive call do not appear. Entries that show only a call come without a potency. Active and inactive are the calls of the source. Unless noted, the call rests on the fitted dose curve; in most records, active means well fitted curve in the direction sought with a large enough effect; inconclusive means small, poorly fitted or top-dose-only effect, or another doubt; inactive means no such curve, though single readings can be large; an effect the other way counts as inactive or inconclusive.
Columns and labels:
[1] = Cell Viability - HepG2 (AID 433; calls by dose curve;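 further: potency means the concentration at half of the fitted maximal effect; potency for ATP loss meaning cytotoxicity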); conditions: qHTS
Summary of the method: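 HepG2 hepatocellular carcinoma cells (1500/well) were treated with compounds for 40 h at 37 °C in complete medium; intracellular ATP was read by CellTiter-Glo luminescence. Data were normalized to DMSO and 100 uM tamoxifen, and AC50 came from Hill fits.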

[2] = Cell Viability - HUV-EC-C (AID 542); conditions: HUV-EC-C endothelial cell viability, qHTS; series mostly up to 92.2 µM; further: nearly all actives have a fitted effect of over 35% in size; further: potency means the concentration at half of the fitted maximal effect
Summary of the method: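 HUV-EC-C human vascular endothelial cells, 1000/well, exposed to compound for 40 hr at 37 °C in complete medium. Intracellular ATP was read by CellTiter-Glo luminescence. AC50 came from Hill-equation fits of concentration-response data.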

[3] = Cellular Toxicity (caspase-3) HUV-EC-C (AID 656); conditions: HUV-EC-C cells, caspase-3 activation (apoptosis), vehicle = 0, 100 µM tamoxifen = 100%; series mostly up to 92.2 µM
Summary of the method: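 HUV-EC-C endothelial cells, 1000/well, were pre-incubated 5 hr at 37°C, then exposed to compounds for 16 hr at 37°C. Caspase-Glo 3/7 luminescence was read after 20 min at room temperature. AC50 came from Hill fits, normalized to DMSO and 100 uM tamoxifen.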

[4] = Cellular Toxicity (caspase-3) H-4-II-E (AID 663); conditions: H-4-II-E rat hepatoma; Potency: caspase-3 activation; series mostly up to 92.2 µM;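 further: cells exposed to compound for 16 hr before readout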
Summary of the method: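 Apoptosis induction is scored as increased luminescence from caspase 3/7 substrate cleavage in rat hepatoma H-4-II-E cells exposed to compound for 16 hr. Activity is scaled between DMSO and 100 uM tamoxifen.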

[5] = Cellular Toxicity (caspase-3) NIH 3T3 (AID 666); conditions: NIH 3T3 caspase-3 activation, apoptosis/toxicity; series mostly up to 92.2 µM;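 further: caspase signal read after 16 h compound exposure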
Summary of the method: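 Mouse NIH 3T3 fibroblasts (1000/well) treated 16 h at 37 C; caspase-3/7 activity measured by Caspase-Glo 3/7 luminescence after 20 min. Normalized to DMSO and 100 uM tamoxifen; AC50 from Hill fits.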

[6] = Cellular Toxicity (caspase-3) Renal Proximal Tubule (AID 667); conditions: renal proximal tubule cells; series mostly up to 91.7 µM;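 further: cells exposed to compound for 16 hours at 37 °C before detection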
Summary of the method: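 Primary rat proximal tubule cells, 1000/well, 5 h plating at 37 °C, then compound 16 h at 37 °C. Caspase-Glo 3/7 reagent, 1 h RT, luminescence. Normalized to DMSO (basal) and 10 uM staurosporine (100%); Hill-fit AC50.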

[7] = Cell Viability - LYMP2-001 (AID 921); conditions: LYMP2-001 lymphoblastoid cell viability; series mostly up to 92.2 µM; further: nearly all actives have a fitted effect of over 70% in size; further: potency means the concentration at half of the fitted maximal effect
Summary of the method: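 Human lymphoblastoid cells (Coriell), 2500 per well, were preincubated 5 hr at 37 C, then exposed to compounds in complete medium for 24 hr at 37 C. Cellular ATP was read by CellTiter-Glo luminescence; AC50 from Hill fits of concentration-response data.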

[8] = MultiTox-Fluor Cytotoxicity Assay - LYMP1-001 - Dead Cells (AID 946); conditions: LYMP1-001 lymphoblastoid cells, dead-cell protease fluorescence; series mostly up to 92.2 µM
Summary of the method: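 Seed 2500 LYMP1-001 cells/well, incubate 5 hr at 37 C; add compound, 16 hr at 37 C; add MultiTox-Fluor reagent, 60 min RT; read dead-cell fluorescence Ex/Em=485/520. Normalize to DMSO and 15 uM tetraoctylammonium bromide.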

[9] = MultiTox-Fluor Cytotoxicity Assay - LYMP1-002 - Live Cells (AID 955); conditions: LYMP1-002 lymphoblastoid live-cell protease fluorescence viability; series mostly up to 46.1 µM
Summary of the method: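 Human lymphoblastoid LYMP1-002 cells, 2500/well, treated 16 h at 37 C in complete medium. Live-cell protease activity via GF-AFC fluorescence (Ex/Em 405/510) after 60 min reagent incubation; AC50 from Hill fits.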

[10] = Cell Viability - LYMP1-003 - Assay at 40 hr (AID 964); conditions: LYMP1-003 lymphoblastoid viability; series mostly up to 92.2 µM; further: nearly all actives have a fitted effect of over 60% in size; further: potency means the concentration at half of the fitted maximal effect
Summary of the method: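 LYMP1-003 human lymphoblastoid cells, 2500/well, preincubated 5 h at 37 C, then treated with compound for 40 h at 37 C. Intracellular ATP read by CellTiter-Glo luminescence after 30 min at room temperature; AC50 from Hill-equation fits.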

[11] = Cell Viability - LYMP2-003 (AID 965); conditions: LYMP2-003 lymphoblastoid cell viability; series mostly up to 92.2 µM;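 further: cells exposed to compounds for 24 h before reading; nearly all actives have a fitted effect of over 50% in size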; further: potency means the concentration at half of the fitted maximal effect
Summary of the method: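 Human lymphoblastoid cells (2500/well) were pre-incubated 5 hr at 37 C, then exposed to compounds over a concentration range for 24 hr at 37 C. Intracellular ATP was read by CellTiter-Glo luminescence; AC50 came from Hill-equation fits.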

[12] = Cell Viability - LYMP2-015 (AID 971); conditions: LYMP2-015 lymphoblastoid cell viability; series mostly up to 92.2 µM; further: nearly all actives have a fitted effect of over 55% in size; further: potency means the concentration at half of the fitted maximal effect
Summary of the method: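 LYMP2-015 human lymphoblastoid cells (2500/well) in complete medium, compound-treated 24 h at 37 C; viability read as cellular ATP by CellTiter-Glo luminescence after 30 min at room temperature. AC50 from Hill-equation fits of qHTS concentration-response data.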

[13] = Cell Viability - LYMP2-023 (AID 975); conditions: LYMP2-023 lymphoblastoid cell viability; series mostly up to 92.2 µM;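 further: cellular ATP measured by luciferase luminescence as viability proxy; nearly all actives have a fitted effect of over 55% in size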
Summary of the method: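 LYMP2-023 human lymphoblastoid cells, 2500/well, preincubated 5 hr at 37 C, then compound-treated 24 hr at 37 C in complete medium. CellTiter-Glo luminescence (ATP) after 30 min at room temperature; AC50 from Hill-equation fits; tetraoctylammonium bromide positive control.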

[14] = Cell Viability - LYMP2-006 (AID 978); conditions: LYMP2-006 lymphoblastoid cell viability, qHTS; series mostly up to 92.2 µM; further: nearly all actives have a fitted effect of over 60% in size; further: potency means the concentration at half of the fitted maximal effect
Summary of the method: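 Human lymphoblastoid cells, 2500 per well, were preincubated 5 hr at 37 C, then exposed to compounds for 24 hr at 37 C in complete medium. Viability was read as intracellular ATP by CellTiter-Glo luminescence; AC50 from Hill-equation fits of qHTS concentration-response data.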

[15] = Cell Viability - LYMP2-012 (AID 982); conditions: LYMP2-012 lymphoblastoid cell viability qHTS; series mostly up to 92.2 µM;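 further: cellular ATP by luciferase luminescence where a drop means cytotoxicity; cells exposed to compound for one day before reading; nearly all actives have a fitted effect of over 55% in size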; further: potency means the concentration at half of the fitted maximal effect
[16] = Cell Viability - LYMP2-026 (AID 989); conditions: LYMP2-026 lymphoblastoid cell viability, qHTS; series mostly up to 92.2 µM; further: nearly all actives have a fitted effect of over 50% in size
Summary of the method: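 Human lymphoblastoid LYMP2-026 cells, 2500/well, exposed to compound 24 h at 37 C in complete medium. Viability as intracellular ATP by CellTiter-Glo luminescence; AC50 from Hill fits of qHTS concentration-response.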

[17] = target: Vitamin D3 receptor (Homo sapiens) (UniProt P11473); test: qHTS assay for small molecule agonists of vitamin D receptor signaling (AID 588543; calls by dose curve); conditions: HEK293T VDR-UAS-bla, beta-lactamase ratio, 16 h; series mostly up to 76.8 µM
Chain of Vitamin D3 receptor (Homo sapiens) (P11473 whole entry, looked up): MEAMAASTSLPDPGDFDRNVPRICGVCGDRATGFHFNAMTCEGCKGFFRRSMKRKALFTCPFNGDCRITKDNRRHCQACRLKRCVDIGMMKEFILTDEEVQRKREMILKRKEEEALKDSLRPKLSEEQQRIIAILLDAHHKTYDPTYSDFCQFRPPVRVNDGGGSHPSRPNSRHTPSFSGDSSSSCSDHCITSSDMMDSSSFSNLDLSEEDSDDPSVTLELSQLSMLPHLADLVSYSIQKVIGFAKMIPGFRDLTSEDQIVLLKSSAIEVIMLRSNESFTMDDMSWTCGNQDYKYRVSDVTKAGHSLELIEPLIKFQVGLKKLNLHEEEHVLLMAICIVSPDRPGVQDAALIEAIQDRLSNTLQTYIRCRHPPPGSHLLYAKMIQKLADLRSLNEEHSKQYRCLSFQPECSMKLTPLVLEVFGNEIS
Summary of the method: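 GeneBLAzer VDR-UAS-bla HEK293T cells in 2% charcoal-stripped FBS medium were dosed with compound titrations for 16 h at 37 °C; CCF4 β-lactamase readout (405 nm ex, 460/530 nm em). EC50 and efficacy from Hill fits, normalized to 50 nM calcitriol (100%) and DMSO (0%).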

[18] = qHTS assay for small molecule disruptors of the mitochondrial membrane potential - 5 hr assay (AID 651755; calls by dose curve; further: nearly all actives have a fitted effect of over 40% in size; further: potency means the concentration at half of the fitted maximal effect); conditions: JC-1-type ratio dye; series mostly up to 92.2 µM
Summary of the method: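 HepG2, 2,000 cells/well, overnight attach; cpd or DMSO 5 hr, 37C/5% CO2; Mito-MPS 30 min 37C; fluor 490/535 + 540/590 nm.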

[19] = target: Nuclear receptor subfamily 1 group I member 2 (Rattus norvegicus) (UniProt Q9R1A7); test: qHTS assay for small molecule activators of the rat pregnane X receptor (rPXR) signaling pathway (AID 651751; call rule not given here); conditions: rPXR reporter cells, luciferase (One-Glo), 24 h
Chain of Nuclear receptor subfamily 1 group I member 2 (Rattus norvegicus) (Q9R1A7 whole entry, looked up): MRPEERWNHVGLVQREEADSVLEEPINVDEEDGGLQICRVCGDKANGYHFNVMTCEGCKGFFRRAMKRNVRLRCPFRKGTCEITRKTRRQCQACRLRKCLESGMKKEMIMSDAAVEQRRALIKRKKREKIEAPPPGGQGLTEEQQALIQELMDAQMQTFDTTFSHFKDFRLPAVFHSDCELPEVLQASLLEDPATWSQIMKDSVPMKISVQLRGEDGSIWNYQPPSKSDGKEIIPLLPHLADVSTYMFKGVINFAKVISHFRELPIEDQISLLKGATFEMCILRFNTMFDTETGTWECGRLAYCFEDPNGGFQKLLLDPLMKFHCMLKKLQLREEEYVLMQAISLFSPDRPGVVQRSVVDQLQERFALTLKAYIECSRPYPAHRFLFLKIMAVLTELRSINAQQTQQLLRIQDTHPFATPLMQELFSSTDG

[20] = qHTS assay for small molecule activators of the human pregnane X receptor (PXR) signaling pathway (AID 720659; call rule not given here); conditions: DPX-2 HepG2 CYP3A4-luciferase, 24 h; series mostly up to 92.3 µM

SMILES | Potency [1] [µM] | Potency [2] | outcome [3] | Potency [4] | Potency [5] | outcome [6] | Potency [7] | outcome [8] | outcome [9] | Potency [10] | Potency [11] | Potency [12] | Potency [13] | Potency [14] | Potency [15] | Potency [16] | outcome [17] | Potency [18] | max response [19] | outcome [20]
N#CCCCCC#N | > 92 | inactive | inactive | inactive | inactive | inactive | inactive | inactive | inactive | inactive | inactive | inactive | inactive | inactive | inactive | inactive | inactive | inactive | 9.56% | inactive
Nc1ccc(Oc2ccc(N)cc2)cc1 | > 92 | inactive | inactive | inactive | inactive | inactive | inactive |  | inactive |  | inactive | inactive |  | inactive | inactive | inactive |  | inactive | 6.46% and 5.6% | inactive
CCC/C=N/O | > 92 | inactive | inactive | inactive | inactive | inactive | inactive |  | inactive | inactive | inactive | inactive | inactive | inactive | inactive |  | inactive | inactive | -0.891% | inactive
C=CC(=O)OCC(CC)CCCC (stereo not drawn) | > 92 | inactive | inactive | inactive | inactive | inactive | inactive | inactive | inactive | inactive | inactive |  | inactive | inactive | inactive | inactive | inactive | inactive | -2.19% and -0.52% | inactive
Nc1cc(Cl)cc(C(=O)O)c1Cl | > 92 | inactive |  | inactive | inactive | inactive | inactive | inactive | inactive | inactive | inactive | inactive | inactive | inactive | inactive | inactive | inactive | inactive | 3.15% and -3.28% | inactive
C=CC(=O)OCCO | > 92 | inactive | inactive | inactive | inactive | inactive |  | inactive | inactive |  | 50.1 µM (active) |  | inactive |  |  | inactive | inactive | inactive | 0.767% | inactive
Nc1ccc(-c2ccc(N)c(Cl)c2)cc1Cl | > 92 |  |  | inactive | inactive | inactive | inactive | inactive | inactive |  | inactive |  | inactive | inactive | inactive |  | inactive | 37.6 µM (active) |  | 
[C-]1=CC=CC1.[C-]1=CC=CC1.[Cl-].[Cl-].[Ti+4] |  | inactive | inactive | inactive | inactive | inactive |  | inactive |  |  |  |  |  |  |  |  | inactive |  |  | 
CN(C)c1ccc(N)cc1 | > 92 | 31.6 µM (active) | inactive |  |  | inactive | 50.1 µM (active) | inactive |  | 39.8 µM (active) |  | 50.1 µM (active) |  | 50.1 µM (active) | 50.1 µM (active) |  | inactive | 29.8 µM (active) |  | 
C/C=C/CC#N | > 92 |  |  | inactive | inactive | inactive | inactive | inactive | inactive | inactive | inactive | inactive | inactive | inactive | inactive | inactive |  | inactive | -0.823% | inactive
O=P(OCCCl)(OCCCl)OCCCl | > 92 | inactive | inactive |  | inactive | inactive | inactive | inactive | inactive |  |  | inactive | inactive | inactive | inactive | inactive | inactive | inactive | 6.23% | inactive
